BCR signal inh – qHTS Assay to Find Inhibitors of Chronic Active B-Cell Receptor Signaling | ABC-DLBCL IkBa-CBG/CBR reporter, luminescence ratio, 4 h | Potency, µM (titrated, usually from 46.1 µM), without a hit: at the top dose activity change, negative = inhibition, hits mostly inhibitors | 340,000 compounds, 0.05% hits; active means well fitted inhibition curve with a large enough effect in the signal ratio, with a control signal flat, not every such curve was filed as active; inconclusive means small, poorly fitted or top-dose-only effect, or effect the other way, or a change in a side signal; the % refers to the signal ratio;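 further: potency means the concentration at half of the fitted maximal effect; plate controls were basal doxycycline-induced cells for no effect and cells given 10 µM MG132 for full effect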
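TMD8 ABC-DLBCL cells carrying doxycycline-inducible green luciferase fused to IkappaBalpha plus unfused red luciferase were exposed to compounds (up to 46 uM) for 4 hrs at 37C. Activity came from the overlap-corrected green/red luminescence ratio.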
ClpP mod – qHTS Assay for Activators of ClpP; AID 651965, 2013; Potency, µM (titrated, usually from 57.5 µM), without a hit: at the highest dose activity change, negative = active; purified B. subtilis ClpP, FRET peptide cleavage, 20 min; ATP-dependent Clp protease proteolytic subunit (Bacillus subtilis (strain 168)), P80244; 340,000 compounds, 1.9% hits; active means well fitted falling curve with a large enough effect; inconclusive means small, poorly fitted or top-dose-only effect; inactive means no such curve, though single readings can be large or run the other way; further: potency means the concentration at half of the fitted maximal effect; the source files actives as falling curves though it sought activators and does not explain the sign; nearly all actives have a fitted effect of over 65% in size
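FRET quenching reversal measured ClpP activation: 10 microg/mL B. subtilis ClpP at pH 8 with the FRET-FV decapeptide, read at 430 nm after 320 nm excitation. The 20-min minus 0-min signal was scaled between DMSO/no-enzyme wells and ADEP (5.8 microM final).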
KCNH2 3.1 inh – qHTS for Inhibitors of KCHN2 3.1: Mutant qHTS | U2OS KCNH2 3.1, thallium flux FluxOr; active compounds read low | activity change, % (tested at about 1.8 µM) | 340,000 compounds, 0.95% hits;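 active means maximum activity change below -70%; inconclusive means maximum activity change from -70% to -50%; inactive means maximum activity change above -50%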;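 further: thallium influx rate constant from kinetic fluorescence after stimulation buffer; on the % scale 0 is the no-effect control and ±100 the full control effect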
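Thallium flux read-out: FluxOr dye with Red40 quencher in HBSS/HEPES, 45 min at RT. Rate constants from kinetic reads were normalized to positive and negative DMSO controls. Cells: U2OS virally expressing the 3.1 isoform.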
12-LOX inh – Primary qHTS assay for inhibitors of human arachidonate 12S-lipoxygenase (ALOX12): Round 2; purified 12hLO, xylenol orange hydroperoxide absorbance; AID 1671190, 2021; 580,000 compounds, 1.1% hits; Polyunsaturated fatty acid lipoxygenase ALOX12 (Homo sapiens), P18054; Potency, µM (titrated, usually from 108 µM), without a hit: at the top dose activity change, negative = inhibition, hits mostly inhibitors; active means well fitted inhibition curve with a large enough effect; inconclusive means small, poorly fitted or top-dose-only effect, or another doubt; inactive means no such curve, though single readings can be large or run the other way; further: potency means the concentration at half of the fitted maximal effect; on the % scale 0 is the no-effect control and ±100 the full control effect
Target sequence (P18054 whole entry, looked up): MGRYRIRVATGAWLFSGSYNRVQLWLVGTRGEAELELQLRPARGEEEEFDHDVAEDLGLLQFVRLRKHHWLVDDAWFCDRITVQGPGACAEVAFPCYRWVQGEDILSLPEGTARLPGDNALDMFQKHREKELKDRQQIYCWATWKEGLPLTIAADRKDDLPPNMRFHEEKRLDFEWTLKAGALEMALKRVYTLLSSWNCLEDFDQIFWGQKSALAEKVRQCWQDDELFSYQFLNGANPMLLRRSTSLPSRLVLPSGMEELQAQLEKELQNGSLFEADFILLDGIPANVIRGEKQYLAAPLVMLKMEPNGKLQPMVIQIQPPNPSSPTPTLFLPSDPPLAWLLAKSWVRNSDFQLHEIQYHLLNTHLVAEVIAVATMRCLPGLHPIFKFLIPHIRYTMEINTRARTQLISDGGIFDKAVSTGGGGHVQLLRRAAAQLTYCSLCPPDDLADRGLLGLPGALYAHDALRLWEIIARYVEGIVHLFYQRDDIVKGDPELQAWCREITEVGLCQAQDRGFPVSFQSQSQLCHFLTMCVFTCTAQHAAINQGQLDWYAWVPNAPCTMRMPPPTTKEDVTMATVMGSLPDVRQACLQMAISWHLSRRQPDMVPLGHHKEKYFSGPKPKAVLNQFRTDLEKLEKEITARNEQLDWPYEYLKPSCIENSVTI
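Hydroperoxide product was detected by ferrous iron/xylenol orange as the 573 to 405 nm absorbance ratio. Arachidonic acid at 40 uM (final) was turned over for 30 min at room temperature by 150 nM human 12hLO, pH 7.0 Hepes buffer, after 15 min compound preincubation.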
KCNH2 WT inh – qHTS for Inhibitors of KCHN2 3.1: Wildtype qHTS | activity change, % at 1.84 µM | 340,000 compounds, 0.37% hits | U2OS, BacMam KCNH2, thallium flux FluxOr; active compounds read low | Voltage-gated inwardly rectifying potassium channel KCNH2 (Homo sapiens), Q12809;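 active means maximum activity change below -70%; inconclusive means maximum activity change between -70% and -50%; inactive means maximum activity change above -50%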; further: on the % scale 0 is the no-effect control and ±100 the full control effect
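U2OS cells transduced with wild-type KCNH2 virus are loaded with FluxOr dye for 45 min, and thallium flux is measured in kinetic reads before and after stimulation buffer. Rate constants are normalized to DMSO controls.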
LDHA inh – qHTS assay for inhibitors of human lactate dehydrogenase | 480,000 compounds, 0.15% hits | purified LDHA, NADH/diaphorase-resazurin fluorescence; active compounds read low | activity change, % (values are at about 110 or 230 µM) | L-lactate dehydrogenase A chain (Homo sapiens), P00338; in the data active means activity change below about -30%; inconclusive means mostly about -25% to -30%;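 further: plate controls were DMSO wells for no effect and wells without enzyme for full effect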
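Resorufin fluorescence (ex540/em590), read at 0 and 20 min after diaphorase/resazurin addition, reports the NADH left after a 5 min room-temperature reaction of 2 nM human LDH5 with 0.06 mM NADH and 0.2 mM pyruvate.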
Numbers without * were called inactive; ? = inconclusive; · = not tested or not shown; ! = a repeat was not active; [ ] = another dose, or the depositor's remark. Hits are enriched below; roughly 3% of the tested compounds scored in any of these assays.

SMILES | BCR signal inh | ClpP mod | KCNH2 3.1 inh | 12-LOX inh | KCNH2 WT inh | LDHA inh
CCN(CC)CCN1C(=O)c2ccccc2NC1c1ccc(Br)cc1 (stereo not drawn) | 3% | · | -26 | ? | -9 | -5
O=[N+]([O-])c1ccc(N2CCN(Cc3ccccc3)CC2)nc1 | 3% | · | 4 | -13% | 2 | 2
CCOC(=O)C1C(c2cc(OC)c(OC)c(OC)c2)NC(=O)NC1(O)C(F)(F)F (stereo not drawn) | · | · | · | 0% | · | 6
Cc1ccc(-c2ncc(NC(=O)c3ccccc3F)cn2)cc1 | · | · | · | 14% | · | ·
O=[N+]([O-])c1ccccc1-c1ccc(CN2CCN(c3ccccc3)CC2)o1 | -12% | · | -11 | ? | 5 | 2
CCN(CC)CCn1c2ccccc2c(=O)c2c(O)ccc(O)c21 | · | -3% | · | 25µM* | 0 | 31
O=C(Nc1ccc(Cl)cc1F)C12CC3CC(CC(C3)C1)C2 | · | · | · | -36% | · | 13
CCOc1ccc2[nH]c(=O)c(CN(CCOC)C(=O)N3CCOCC3)cc2c1 | 0% | 28µM* | -1 | 46% | -5 | 1
COC(=O)c1nn(-c2ccc3c(c2)OCO3)cc1O | -7% | 32µM* | -8 | -14% | 10 | 6
COc1ccc(C(=O)C2CCCN(Cc3cccn3-c3ccccn3)C2)cc1F (stereo not drawn) | -24% | · | -93* | 0% | -96* | -1
COC(=O)c1ccc(CN2CCCC2)cc1 | · | · | · | -7% | · | -3
CCC(=O)NC1=C(C#N)C2(CCCC2)Cc2ccccc21 | 0% | 32µM* | 0 | 4% | -16 | -6
Cc1ccc(CN2CCCC2)cc1 | · | · | · | ? | · | 0
CCOc1ccc(/C=N/NC(=O)c2ccc(Cn3cc([N+](=O)[O-])cn3)o2)cc1 | · | -3% | -8 | ? | 10 | -3
Cc1ccc(NC(=O)CN2C(=O)N/C(=C\c3cccn3-c3ccc(C(=O)NS(C)(=O)=O)cc3)C2=O)cc1 | · | · | · | · | · | -6
Cc1c(CCl)cc(C(=O)O)cc1CCl | · | · | · | 5.6µM* | · | 2
C=C(C)CC1Nc2ccccc2NC1CC(=C)C (stereo not drawn) | 2% | -8% | 1 | 28µM* | -3 | 11
CCOc1ccc(Nc2oc(-c3ccc(OCC)cc3)nc2C#N)cc1 | · | · | · | 12% | · | 11
COc1ccc(-c2cc(C(F)(F)F)n3nc(C(=O)O)cc3n2)cc1OC | -1% | -1% | · | 423% | -1 | 2
CCCCCSc1ccc(/C=C/C(=O)O)cc1 | · | · | · | ? | · | 0
Cc1ccc(C(=O)CSc2nnnn2C)cc1C | · | · | · | 8% | · | -5
N#Cc1c2n(c3c(=O)n(CC(=O)c4ccc(Br)cc4)cnc13)CCCC2 | 1% | ? | -10 | -6% | 7 | -3
Cc1ccc(C(=O)N2CCC3(CC2)NC(=O)N(c2ccccc2Cl)N3)c(C)c1 | · | · | · | 2.2µM* | · | ·
C=C(C)COc1ccc2c(C)c(CCC(=O)NCc3ccc(S(N)(=O)=O)cc3)c(=O)oc2c1 | · | · | · | -3% | · | 0
COc1ccc2c(c1)C(C)=CC(C)(C)N2C(=O)Nc1cccc(Cl)c1 | · | · | · | 40µM* | · | 2
SMILES | BCR signal inh | ClpP mod | KCNH2 3.1 inh | 12-LOX inh | KCNH2 WT inh | LDHA inh
CC1CCCC(NC(=S)NCc2ccc(F)cc2)C1C (stereo not drawn) | · | · | · | ? | · | -11
c1cc2ccc3ccc(-n4cnnn4)c4ccc(c1)c2c34 | ? | 28µM* | -3 | 0% | -10 | 1
COc1ccc(NC(=O)CN2CCN(Cc3ccc4c(c3)OCO4)CC2)cc1OC | -3% | -4% | -12 | ? | 6 | -37*
O=C(CCCn1c(SCC(=O)c2ccc(O)c(O)c2)nc2ccccc2c1=O)NCC1CCCO1 (stereo not drawn) | ? | -1% | 1 | 1.8µM* | 49 | 24
O=C(c1ccc(Cl)cc1)C(CN1CCCCCC1)c1ccccc1 (stereo not drawn) | · | · | · | -14% | · | -2
Cc1ncoc1C(=O)N1CC[C@H](CO)[C@H](N(C)C)C1 | · | · | · | -2% | · | ·
COc1cccc(CN(C)CC(=O)Nc2cc(C)nn2-c2ccccc2C)c1 | · | · | · | 17% | · | 7
O=[N+]([O-])c1ccc(N2CCN(C(=S)c3cccc([N+](=O)[O-])c3)CC2)cc1 | ? | · | -102* | 0% | -42 | -11
CN1CCc2c(n(CC(O)CNCc3ccccc3)c3ccccc23)C1=O (stereo not drawn) | 0% | -27% | -8 | -21% | 3 | 0
CN(CC(=O)Nc1c(Cl)cccc1Cl)C(=O)c1cccc(-n2cccc2)c1 | 3% | · | 4 | -21% | -9 | -37*!
CCOP(=O)(OCC)c1nc(-c2ccc(Cl)cc2)oc1NCc1ccco1 | · | · | · | ? | · | -4
CCOC(=O)c1cc(CC)sc1NC(=O)c1cc(OCC)c(OCC)c(OCC)c1 | -3% | -20% | 3 | -2% | 0 | 0
O=C1CC(c2noc(C3CCC3)n2)CN1C1CCCCC1 (stereo not drawn) | · | · | · | 63% | · | ·
CC(C)c1[nH]c(=O)c(C#N)c2c1COC(C)(C)C2 | -10% | 32µM* | 4 | -1% | -7 | 1
COc1cc(C2(c3ccc(O)c(OC)c3)C(=O)Nc3c(C)cc(Br)cc32)ccc1O | · | · | -1 | 25µM* | -1 | -6
Cc1ccc(Cl)cc1N1CCN(S(=O)(=O)c2ccc(-c3cnc(C4CC4)o3)cc2)CC1 | · | 4% | · | -22% | · | -3
O=C(Cn1ncn2c(cc3ccccc32)c1=O)NCCC1=CCCCC1 | -2% | 22µM* | 7 | 8% | -20 | -11
COc1ccc(N2CC(NC(=O)/C=C\c3ccc(OC)c(OC)c3)CC2=O)cc1 (stereo not drawn) | -4% | 32µM* | · | -6% | · | 0
CNC(=O)c1ccc(NC(=O)C2CCN(S(=O)(=O)c3ccc(C)cc3C)CC2)cc1 | · | · | · | ? | · | 12
CCc1ccccc1NC(=O)c1cccc(NC(=O)/C=C/c2ccco2)c1 | ? | 0% | 6 | -31% | -4 | -2
Cc1nc2ccc(NC(=O)N3CCSCC3)cc2s1 | ? | 1% | 2 | 149%[57.4 µM] | -2 | 7
